The values that follow come from PubChem BioAssay (NCI).

Each structure is given as a SMILES string. About 79,000 compounds went through this panel and 15% of them were active in at least one assay; those are over-represented in the sample as a whole. Activity calls are given as the source filed them. Rule as the data show it: active = growth inhibition above about 70%; inactive = the rest.

This assay is described as follows: NCI Yeast Anticancer Drug Screen. Data for the sgs1 mgt1 strain (AID 161).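 Also: 0% = growth of cultures given vehicle only.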 The note with it: S. cerevisiae sgs1 mgt1 strain, at 50.0 µM, active compounds read high. In short, it runs like this: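 Yeast cells carrying a defined DNA-repair defect were exposed to test compounds. Growth inhibition was measured relative to vehicle-treated controls.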
Regarding `C=CC[N+](C)(C)C`, the growth inhibition was 5.75% (inactive).
In the case of `C/C(=N\NC(=O)c1ccccc1N)c1ccccc1O`, the growth inhibition was 26.6% (inactive).
As to `O=C(NCCNC(=O)c1ccc(Cl)cc1Cl)c1ccc(Cl)cc1Cl`, the growth inhibition was -4% (inactive).
The same measure for `CCOC(=O)CCCC(=O)OCC`: 1.65% (inactive); for `Cc1ccccc1C1N=C2Oc3ccccc3C=C2C(=O)N1` (stereo not drawn): 0.6% (inactive).
For `O=C(O)C(O)c1ccccc1` (stereo not drawn), the growth inhibition is -5.7% (inactive).
Turning to `CN(C)/N=C/c1ccccc1O`, the growth inhibition is -16.9% (inactive).
In the case of `O=c1cc2oc3cc(O)c(O)cc3c(-c3ccccc3O)c-2cc1O`, the growth inhibition was 44.9% (inactive).
Consider `Oc1ccccc1O`, for which the growth inhibition is 8.85% (inactive).
For `Cc1ccc(C(O)C2CC2)cc1` (stereo not drawn), the growth inhibition is -23.1% (inactive).
With `CSC[C@H](NC(=O)COc1cccc2cnccc12)C(=O)NC(Cc1ccccc1)C(O)C(=O)N1CSC[C@H]1C(=O)NC(C)(C)C` (stereo partly drawn) the figure was -28.9% (inactive); with `Cc1ccc(C)n1-c1ccsc1C(=O)NNC(=O)C(Cl)Cl`, 24.8% (inactive); with `O=S(=O)(O)c1ccc(O)c2ccccc12`, 0% (inactive).
Regarding `Cc1cc(C)c(CC(=O)O)c(C)c1`, the growth inhibition is 16.9% (inactive).
As for `CC1Cc2ccccc2O1` (stereo not drawn), the growth inhibition is -3.7% (inactive).
With `O=[N+]([O-])c1ccccc1N=Nc1ccc(O)cc1O` the figure was 31.9% (inactive); with `CC(=O)c1ccc(C)c(N)c1`, 6.25% (inactive); with `CCCCNC(=O)C(=O)NCCCC`, 4.6% (inactive).
On to `CCOC(=O)c1[nH]c(C)c(C(=O)O)c1C`, for which the growth inhibition was 0.2% (inactive).
Regarding `Cn1cnc2nc(Cl)nc(Cl)c21`, the growth inhibition is 10.7% (inactive).
As to `CC(=O)c1ccc2c(ccc3ccccc32)c1`, the growth inhibition was -12.6% (inactive).
For the molecule `O=c1[nH][nH]c(=O)c2cc([N+](=O)[O-])ccc12`, the growth inhibition is 1.7% (inactive).
Regarding `C=C1CC/C=C(\C)C(=O)C[C@@H]2[C@@H]1CC2(C)C`, the growth inhibition is 20.2% (inactive).
Regarding `COS(=O)(=O)c1ccc(Br)cc1`, the growth inhibition was -17.3% (inactive).
For the molecule `S=c1sc2ccccc2n1CN1CCCCC1`, the growth inhibition was 45% (inactive).
`O=c1[nH]nc(SC2CCCCC2)c(=O)[nH]1`: the growth inhibition is -11.9% (inactive).
Regarding `O=c1cc(-c2ccccc2)oc2c1ccc1ccccc12`, the growth inhibition was 21.9% (inactive).
Take `COc1cc(C2NC(=O)C(C#N)=C(Nc3cccc(C)c3)S2)ccc1O` (stereo not drawn): the growth inhibition is 13.4% (inactive).
`CCCCNC1(C#N)CCN(Cc2ccccc2)CC1`: the growth inhibition is -5.9% (inactive).
Regarding `O=C(Cc1nc2ccc([N+](=O)[O-])cc2nc1CC(=O)c1cccnc1)c1cccnc1`, the growth inhibition was -1.35% (inactive).
For `O=C1C=C(O)C(=O)C=C1O`, the growth inhibition is 14.9% (inactive).
The same measure for `O=C(CS)Nc1ccc2ccccc2c1`: 22% (inactive); for `COC(=O)c1[nH]c(=O)c(C#N)c(C(=O)OC)c1C(=O)c1ccccc1`: 10.5% (inactive); for `CCCC(C)OCC(=O)O` (stereo not drawn): 1.55% (inactive).
As for `CN(C)c1ccc2nc3ccc(=N)cc-3sc2c1`, the growth inhibition was 18.6% (inactive).
Consider `CCOC(=O)C(CCC(C)C)C(=O)OCC`, for which the growth inhibition was -9.65% (inactive).
On to `COC(=O)/C=C1\Sc2cc(F)ccc2NC1=O`, for which the growth inhibition was 13.9% (inactive).
The same measure for `Cc1cccc(C(=O)N(C(C)C)C(C)C)c1`: -4.25% (inactive).
